In PubChem BioAssay (Tox21) one finds Potency and outcome data, which are given here for 22 compounds.

“And” between values parts separate entries of the source, which are not always exact repeats. Equal values may be shown once. Records with an inconclusive call do not appear. Where a structure was tested more than once in an assay, its records may differ in their call. The source made the active and inactive calls. Unless noted, calls come from the whole dose curve; as a rule, active = well fitted curve in the direction sought with a large enough effect in the repeat runs; inconclusive = weak or mixed curves; inactive = no such curve, though single readings can be large; an effect the other way counts as inactive or inconclusive.

The target in experiment [1] is Progesterone receptor (Homo sapiens) (UniProt P06401). Put plainly: qHTS assay to identify small molecule agonists of the progesterone receptor (PR) signaling pathway (AID 1346784; calls by dose curve; note: nearly all actives have a fitted effect of over 30% in size; note: potency is the fitted concentration of half-maximal effect). The procedure, abridged:
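Compounds were tested for PR agonism in HEK 293T cells bearing a beta-lactamase gene under UAS control. Treatment lasted 16 hr at 37C; signal came from fluorescence of a FRET substrate.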
Background: Quantitative high-throughput screening tests each substance at several concentrations.

The target is the same in experiment [2]. The experiment can be described thus: qHTS assay to identify small molecule antagonists of the progesterone receptor (PR) signaling pathway (AID 1346795; active = well fitted inhibition curve with a large enough effect in the signal ratio in the repeat runs, not every such curve was filed as active; the % refers to the signal ratio; note: potency is the fitted concentration of half-maximal effect). The procedure, abridged: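 In HEK293T cells bearing the PR-UAS-bla reporter, compound effects on promegestone-driven (1 nM) beta-lactamase expression are assessed after 16 hr using a fluorescent FRET substrate incubated 2 hr at room temperature.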

A short description of experiment [3]: qHTS assay to identify small molecule antagonists of the progesterone receptor (PR) signaling pathway - cell viability counter screen (AID 1346798). Note: nearly all actives have a fitted effect of over 50% in size. Note: potency is the fitted concentration of half-maximal effect. The procedure, abridged:
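Following a 4 hr attachment, PR-UAS-bla HEK293T cells in charcoal-stripped FBS medium were exposed to compounds with R5020 for 16 hr; CellTiter-Glo was added and luminescence read after 30 min at room temperature.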

Experiment [4] is described as follows: qHTS assay to identify small molecule agonists of the progesterone receptor (PR) signaling pathway - cell viability counter screen (AID 1346799; calls by dose curve; note: nearly all actives have a fitted effect of over 45% in size; note: potency is the fitted concentration of half-maximal effect). The procedure, abridged: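 Here, 3,000 PR-UAS-bla HEK293T cells per well were treated with compounds for 16 hr after a 6 hr preincubation at 37C and 5% CO2; cell viability is the CellTiter-Glo luminescence signal.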

A short description of experiment [5]: qHTS assay to identify small molecule agonists of the TGF-beta/Smad signaling pathway - cell viability counter screen (AID 1346829). Note: top concentration of the series differs between compounds; nearly all actives have a fitted effect of over 45% in size. The procedure, abridged: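 Same-well cytotoxicity: CellTiter-Glo added after the 2 hr room-temperature beta-lactamase substrate step, luminescence measured 30 min later; cells had 5 hr of compound at 37 C.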
The target in experiment [6] is Thyrotropin-releasing hormone receptor (Homo sapiens) (UniProt P34981). The experiment can be described thus: qHTS assay to identify small molecule antagonists of the thyrotropin-releasing hormone receptor (TRHR) signaling pathway (AID 1346877; active = well fitted inhibition curve with a large enough effect in the repeat runs, not every such curve was filed as active; note: series mostly up to about 51 µM). The method, boiled down:
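Antagonist mode: after a 5 min room-temperature compound exposure, cells were stimulated with 1 nM (final) TRH. Dye-loaded TRHR-HEK293 cells were used, and calcium-dependent fluorescence was followed for 3 min, with 15-point titrations run in triplicate.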

The target is the same in experiment [7]. Put plainly: qHTS assay to identify small molecule agonists of the thyrotropin-releasing hormone receptor (TRHR) signaling pathway (AID 1346891; calls by dose curve; note: series mostly up to about 58 µM). The procedure, abridged: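 Screening of agonists relied on calcium signalling in HEK293 cells expressing human TRHR: dye loading 2 h at 37 °C preceded compound addition and a 3-min fluorescence time course.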
Experiment [8] is described as follows: Human pregnane X receptor (PXR) small molecule agonists, qHTS cell viability counter screen (AID 1346977). Note: nearly all actives have a fitted effect of over 50% in size. Note: potency is the fitted concentration of half-maximal effect. The method, boiled down: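 Tox21 qHTS format; PXR-Luc HepG2, 2,000/well, charcoal-stripped FBS 5%. Cpd exposure 24hr. Read: CellTiter-Fluor fluorescence, multiplexed with luciferase.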
Experiment [9] is described as follows: qHTS assay to identify small molecule agonists of the TGF-beta/Smad signaling pathway (AID 1346859; active = well fitted activation curve with a large enough effect in the signal ratio in the repeat runs, not every such curve was filed as active; the % refers to the signal ratio; note: series mostly up to about 77 µM). The procedure, abridged:
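Each well held 4,000 SBE-bla HEK 293T cells incubated overnight before compound addition; 5 hr later the cleavable FRET substrate went on for 2 hr at room temperature, and fluorescence was read at two emissions.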

A short description of experiment [10]: qHTS assay to identify small molecule antagonists of the TGF-beta/Smad signaling pathway - cell viability counter screen (AID 1346824). Note: nearly all actives have a fitted effect of over 50% in size. The method, boiled down: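 Cytotoxicity counter-screen run in the same wells as the beta-lactamase Smad reporter read: CellTiter-Glo luminescence after 30 min at room temperature. HEK 293T SBE-bla cells had 5 hr compound exposure at 37 C with TGF-beta1 (0.25 ng/mL stock).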

Chain of Thyrotropin-releasing hormone receptor (Homo sapiens) (P34981 whole entry, looked up): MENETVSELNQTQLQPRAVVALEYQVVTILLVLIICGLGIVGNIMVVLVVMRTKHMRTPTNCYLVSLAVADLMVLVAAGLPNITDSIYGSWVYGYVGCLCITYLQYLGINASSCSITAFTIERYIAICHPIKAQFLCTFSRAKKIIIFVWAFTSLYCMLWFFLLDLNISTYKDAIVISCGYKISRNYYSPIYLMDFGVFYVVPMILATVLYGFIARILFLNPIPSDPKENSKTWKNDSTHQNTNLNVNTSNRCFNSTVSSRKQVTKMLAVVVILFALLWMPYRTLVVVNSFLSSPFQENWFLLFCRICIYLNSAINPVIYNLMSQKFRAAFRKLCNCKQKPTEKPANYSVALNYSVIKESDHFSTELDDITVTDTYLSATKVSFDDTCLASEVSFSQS
Chain of Progesterone receptor (Homo sapiens) (P06401 whole entry, looked up): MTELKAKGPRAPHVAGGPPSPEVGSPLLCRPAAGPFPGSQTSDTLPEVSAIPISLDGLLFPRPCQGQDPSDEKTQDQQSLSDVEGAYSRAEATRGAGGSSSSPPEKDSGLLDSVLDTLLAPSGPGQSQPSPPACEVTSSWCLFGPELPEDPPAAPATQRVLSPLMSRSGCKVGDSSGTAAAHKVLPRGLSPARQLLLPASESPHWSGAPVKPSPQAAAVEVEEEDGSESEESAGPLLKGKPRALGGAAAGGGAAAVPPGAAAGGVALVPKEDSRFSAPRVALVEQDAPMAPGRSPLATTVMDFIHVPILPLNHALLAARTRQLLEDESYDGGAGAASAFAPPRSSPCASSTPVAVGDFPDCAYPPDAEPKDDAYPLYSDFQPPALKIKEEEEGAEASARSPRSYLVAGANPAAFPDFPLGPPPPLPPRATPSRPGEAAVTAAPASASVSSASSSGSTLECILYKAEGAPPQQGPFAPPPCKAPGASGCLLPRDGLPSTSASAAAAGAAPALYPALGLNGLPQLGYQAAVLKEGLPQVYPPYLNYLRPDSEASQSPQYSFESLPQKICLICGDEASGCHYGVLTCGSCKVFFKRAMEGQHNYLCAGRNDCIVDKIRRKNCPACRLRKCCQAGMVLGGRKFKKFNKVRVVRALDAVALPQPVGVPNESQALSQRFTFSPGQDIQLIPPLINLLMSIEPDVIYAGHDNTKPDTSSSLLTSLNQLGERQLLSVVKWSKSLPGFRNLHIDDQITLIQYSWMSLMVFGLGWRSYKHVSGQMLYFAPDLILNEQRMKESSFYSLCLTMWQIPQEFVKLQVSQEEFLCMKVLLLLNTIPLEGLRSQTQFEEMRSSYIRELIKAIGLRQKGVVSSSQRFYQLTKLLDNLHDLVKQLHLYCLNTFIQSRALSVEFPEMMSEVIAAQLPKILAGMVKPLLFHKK

As for `CC(C)(C)NCC(O)c1cc(O)cc(O)c1` (stereo not drawn), the Potency result in experiment [1], in experiment [2], in experiment [3], in experiment [4], in experiment [5] and in [6] was “inactive” each time. The Potency result in experiment [7] and in experiment [8] was “inactive” throughout.
For `CNC1(C)C2CCC(C2)C1(C)C` (stereo not drawn), the Potency entry in experiment [1], in experiment [2], in [3], in experiment [4], in experiment [5] and in experiment [6] was “inactive” throughout. Further, the Potency result in experiment [7] and in experiment [8] was “inactive” throughout. Also, the call in experiment [9] was inactive.
As to `COc1ccc(Cc2cnc(N)nc2N)cc1OC`, the Potency entry in [1], in experiment [2], in experiment [3], in experiment [4], in [5] and in experiment [6] was “inactive” each time. In addition, the Potency result in [7] and in experiment [8] was “inactive” throughout. Also, the compound was classed as inactive in [9].
As to `Cc1ccnc2c1NC(=O)c1cccnc1N2C1CC1`, the Potency result in experiment [1], in experiment [2], in [3], in experiment [4], in [10] and in experiment [5] was “inactive” throughout. Besides, the Potency entry in experiment [6], in experiment [7] and in experiment [8] was “inactive” in each case. Moreover, in experiment [9], the compound was classed as inactive.
Turning to `CC(COc1ccccc1)N(CCCl)Cc1ccccc1` (stereo not drawn), the Potency result in experiment [1], in [3], in experiment [4], in [5] and in [8] was “inactive” each time. Further, in [2], the Potency was 30.6 µM (active) and 26.6 µM (active). Also, the outcome in [9] was inactive.
Regarding `O=C(Cl)c1cccc(C(=O)Cl)c1`, the Potency result in [1], in [2], in experiment [3], in experiment [4], in [5] and in experiment [6] was “inactive” in each case. The Potency entry in [7] and in experiment [8] was “inactive” in each case. For the same compound, the compound was classed as inactive in experiment [9].
Turning to `COc1nc(C)nc(Cl)c1NC1=NCCN1`, the Potency entry in experiment [1], in experiment [2], in [3], in experiment [4], in [10] and in experiment [5] was “inactive” throughout. Besides, the Potency result in [6], in [7] and in experiment [8] was “inactive” each time.
Consider `NC(N)=NC(=O)Cc1c(Cl)cccc1Cl`, for which the Potency result in [1], in experiment [2], in experiment [3], in [4], in experiment [10] and in [5] was “inactive” throughout. Moreover, the Potency result in experiment [6], in experiment [7] and in experiment [8] was “inactive” in each case. Moreover, in experiment [9], the outcome was inactive.
As to `CCCOC(=O)c1cc(O)c(O)c(O)c1`, the Potency result in experiment [1], in experiment [2], in experiment [3], in experiment [4], in experiment [10] and in experiment [5] was “inactive” in each case. Further, the compound was called inactive in [9].
Consider `CC1=C(C=O)C(C)(C)CC=C1`, for which the Potency result in experiment [1], in experiment [2], in [3], in [4], in [10] and in experiment [5] was “inactive” each time. The Potency entry in [6], in [7] and in experiment [8] was “inactive” in each case. In addition, the result in experiment [9] was inactive.
Consider `OCC(CO)N[C@H]1C[C@](O)(CO)[C@@H](O)[C@H](O)[C@H]1O`, for which the Potency entry in experiment [1], in [2], in experiment [3], in experiment [4], in experiment [10] and in [5] was “inactive” in each case. The Potency entry in experiment [6], in [7] and in [8] was “inactive” throughout. In experiment [9], the outcome was inactive.
Regarding `C=CC(=O)OCCCCCCOC(=O)C=C`, the Potency result in [1], in experiment [2], in [3], in experiment [4], in experiment [10] and in experiment [5] was “inactive” each time. Moreover, the Potency entry in experiment [6], in experiment [7] and in experiment [8] was “inactive” throughout.
Turning to `Cc1cccc(O)c1C`, the Potency in experiment [1] is 24.2 µM (active) and inactive. In addition, the Potency result in [2], in experiment [3], in [4], in experiment [10], in [5] and in experiment [6] was “inactive” throughout. Further, the Potency entry in experiment [7] and in experiment [8] was “inactive” throughout. Further, the compound was classed as inactive in [9].
Consider `CCOc1ccccc1C(N)=O`, for which the Potency entry in [1], in [3], in experiment [4], in experiment [10], in experiment [5] and in [6] was “inactive” in each case. For the same compound, the Potency entry in experiment [7] and in [8] was “inactive” each time. The Potency result in experiment [2] is “inactive and 26.6 µM (active)”. The compound was classed as inactive in [9].
Turning to `CC(=O)Nc1ccc(C(=O)CCl)cc1`, the Potency entry in [1], in experiment [2], in experiment [3], in [4], in experiment [10] and in experiment [5] was “inactive” throughout. The Potency result in experiment [6] and in [7] was “inactive” each time. Moreover, the outcome in experiment [9] was inactive. The Potency result in experiment [8] is “inactive and 61.1 µM (active)”.
Take `COC(=O)[C@H]1[C@H]2C[C@@H]3c4[nH]c5cc(OC)ccc5c4CCN3C[C@H]2C[C@@H](OC(=O)c2cc(OC)c(OC)c(OC)c2)[C@@H]1OC`: the Potency entry in experiment [1], in experiment [2], in experiment [3], in experiment [4], in experiment [10] and in experiment [5] was “inactive” throughout. In experiment [8], the Potency was 39.7 µM (active) and inactive.
`C[N+]1([O-])CCOCC1`: the Potency result in experiment [1], in experiment [2], in experiment [3], in experiment [4], in [10] and in experiment [5] was “inactive” in each case. For the same compound, the Potency result in experiment [6], in experiment [7] and in experiment [8] was “inactive” in each case. In [9], the outcome was inactive.
Consider `C1COC(NC(C2CC2)C2CC2)=N1`, for which the Potency result in experiment [1], in [2], in experiment [3], in experiment [4], in experiment [10] and in experiment [5] was “inactive” in each case. Further, the Potency result in experiment [6], in experiment [7] and in [8] was “inactive” throughout. Besides, the compound was classed as inactive in experiment [9].
With `CO[Si](OC)(OC)c1ccccc1`, the Potency result in [1], in [2], in [3], in [4], in [5] and in [6] was “inactive” throughout. Besides, the Potency result in experiment [7] and in experiment [8] was “inactive” throughout. Further, the call in [9] was inactive.
Regarding `C/C=C/c1ccc(OCC)c(O)c1`, the Potency result in experiment [1], in experiment [2], in [3], in experiment [4], in [5] and in [6] was “inactive” each time. For the same compound, the Potency entry in experiment [7] and in experiment [8] was “inactive” throughout.
With `Cc1c(O)cccc1C(=O)N[C@@H](CSc1ccccc1)[C@H](O)CN1C[C@H]2CCCC[C@H]2C[C@H]1C(=O)NC(C)(C)C`, in experiment [1], the Potency result is “inactive”. In addition, the Potency is 13.3 µM (active) and 21.1 µM (active) in experiment [2]; 29.8 µM (active) in experiment [3]; 26.6 µM (active) in [4]; 16.8 µM (active) and 13.3 µM (active) in experiment [8].
Turning to `CC[C@H]1CN2CCc3cc(OC)c(OC)cc3[C@@H]2C[C@@H]1C[C@H]1NCCc2cc(OC)c(OC)cc21`, the Potency entry in [1], in [3], in [4] and in experiment [5] was “inactive” each time. Moreover, the Potency in [2] was 772 nM (active); in [8] it was 24.4 nM (active) and 10.6 nM (active). The compound was called inactive in [9].
